Experimental data taken from PubChem BioAssay (NCI).
This is part of a sample that, as a whole, favours compounds with a hit. Of some 79,000 tested, about 15% had one in any assay. No stated cut-off is given here; in the data, active means growth inhibition above about 70%; inactive means the rest.

Assays:
[1] = NCI Yeast Anticancer Drug Screen. Data for the rad50 strain (AID 155);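 further: 0% = growth of vehicle-only cultures of the same strain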; details: S. cerevisiae rad50 strain growth inhibition; at 50.0 µM; stronger effect = higher value
Procedure, shortened: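 Vehicle-treated cultures provide the reference for the growth inhibition reported for compound-exposed, repair-deficient yeast.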

[2] = NCI Yeast Anticancer Drug Screen. Data for the mec2-1 strain (AID 157); details: S. cerevisiae mec2-1 strain, at 50.0 µM, stronger effect = higher value
Procedure, shortened: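 Each compound was tested on mec2-1 yeast, a strain altered in DNA damage repair or cell cycle control. Growth inhibition is reported relative to vehicle.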

[3] = NCI Yeast Anticancer Drug Screen. Data for the sgs1 mgt1 strain (AID 161);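 further: 0% = growth of cultures given vehicle only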; details: S. cerevisiae sgs1 mgt1 strain, at 50.0 µM, stronger effect = higher value
Procedure, shortened: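 Genetically altered yeast, compound exposure, growth inhibition relative to vehicle.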

[4] = NCI Yeast Anticancer Drug Screen. Data for the cln2 rad14 strain (AID 165);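 further: 0% = growth equal to vehicle treated cultures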; details: S. cerevisiae cln2 rad14 strain, at 50.0 µM, stronger effect = higher value
Procedure, shortened: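 Test compounds were added to cln2 rad14 yeast cultures; inhibition of growth was then determined by comparison with vehicle treatment.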

[5] = NCI Yeast Anticancer Drug Screen. Data for the bub3 strain (AID 167); details: S. cerevisiae bub3 mutant strain, at 50.0 µM, stronger effect = higher value
Procedure, shortened: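 Mutant yeast screening strain plus compound; vehicle-treated cultures serve as the 0% inhibition reference.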

[6] = NCI Yeast Anticancer Drug Screen. Data for the mlh1 rad18 strain (AID 175); details: S. cerevisiae mlh1 rad18 strain growth inhibition; at 50.0 µM; stronger effect = higher value
Procedure, shortened: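 Inhibition values reflect reduced growth of mutant yeast versus vehicle-treated controls following compound exposure; the mutations affect DNA damage repair.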

Measured: growth inhibition

O=C(Cc1ccccc1)N(C(=O)c1ccccc1)c1ccccc1
inactive: [1] 8.9% | [2] 14.5% | [3] 10.8% | [4] 9.1% | [5] 24.1% | [6] 15.7%

C=CCC(C#N)C1=CCCCC1 (stereo unspecified)
inactive: [1] -6.85% | [2] -26.6% | [3] -12.4% | [4] -4.3% | [5] -23.6% | [6] -5.75%

O=C1CSCc2sccc21
inactive: [1] 37% | [2] 26.1% | [3] 6.55% | [4] -14.4% | [5] 17.3% | [6] 2.95%

O=C1CNS(=O)(=O)N1
inactive: [1] -18.9% | [2] 8.45% | [3] -16.5% | [4] 10.2% | [5] -16.4% | [6] -7.85%

N#CN1CC[C@@H]2CC3(CCC2C1)OCCO3 (stereo partly specified)
inactive: [1] 17.6% | [2] 4.3% | [3] 0.3% | [4] -4.45% | [5] -18.4% | [6] 1.5%

O=C(c1ccccc1)[C@H]1Nc2ccc(Cl)cc2[C@H]2c3ccccc3O[C@H]21
inactive: [1] 33.9% | [2] -6.7% | [3] 12.4% | [4] 18.8% | [5] -1.45% | [6] 2.5%

Cc1ccc(C(C)C)cc1OCCOCCCl
inactive: [1] -2.25% | [2] 12.8% | [3] -4.85% | [4] -148% | [5] -1% | [6] 10.8%

O=C(c1ccccc1C(=O)N1CCCO1)N1CCCO1
inactive: [1] -0.45% | [2] -8.3% | [3] 6.9% | [4] -15.8% | [5] 6.15% | [6] 16.9%

Cc1[nH]nc(N)c1C(N)=O
inactive: [1] 5.2% | [2] 2.5% | [3] 26.6% | [4] 1.2% | [5] 0.85% | [6] 5.85%

O=C(CN1CCCc2ccccc21)c1ccccc1
inactive: [1] 6.75% | [2] 6.7% | [3] 4.55% | [4] 10.3% | [5] 19% | [6] 10.4%

CN1c2ccccc2N(C)C2C1N(C)c1ccccc1N2C (stereo unspecified)
inactive: [1] -38.9% | [2] -28.4% | [3] -12.4% | [4] -1.8% | [5] -19.9% | [6] -36.1%

CCOc1c(N=Nc2ccccc2)c(C)nn1C(N)=S
inactive: [1] -55.9% | [2] -24.6% | [3] 9.95% | [4] -40.9% | [5] 0.4% | [6] 3.4%

CCCCNc1ncnc2c1cnn2C
inactive: [1] -3.2% | [2] 18.9% | [3] -28.2% | [4] -11.9% | [5] -7.1% | [6] -4.3%

O=C(Cl)Cc1ccccc1[N+](=O)[O-]
inactive: [1] 14.5% | [2] 14.6% | [3] 12.4% | [4] 6.55% | [5] -20.4% | [6] 12.9%

CNC1=C(Sc2ccc(C)cc2)C(=O)c2ccccc2C1=O
inactive: [1] -4.9% | [2] 1.8% | [3] 5.4% | [4] -0.45% | [5] -9.05% | [6] -8.7%

Cc1nc(C(N)=S)sc1C(=O)CC(=O)C(=O)Nc1ccc(Br)cc1
inactive: [1] 2.5% | [2] -38.5% | [3] -24.4% | [4] 1.35% | [5] -25.8% | [6] -14.8%

O=C1OC(c2ccc([N+](=O)[O-])cc2)=N/C1=C\c1cc(Br)ccc1O
inactive: [1] 52.8% | [2] 28.5% | [3] 49.7% | [4] 64.3% | [5] 50.4% | [6] 35%

O=C1c2c(O)cccc2C(C(=O)CCCCC(=O)C2c3cccc(O)c3C(=O)c3c(O)cccc32)c2cccc(O)c21
inactive: [1] 1.75% | [2] 15.2% | [3] 27.3% | [4] 17.1% | [5] 17.2% | [6] 1.05%

CCN(CC)CC(O)Cn1cnc2c(=S)nc[nH]c21 (stereo unspecified)
inactive: [1] 8.7% | [2] -4.05% | [3] -3.45% | [4] 4.9% | [5] 1.45% | [6] -4.45%

c1ccc2c(c1)CCc1ccccc1N2
inactive: [1] 1.65% | [2] 13.8% | [3] -28.9% | [4] 6.45% | [5] 15.1% | [6] -3.4%

O=C1CN(C(=O)c2ccccc2)C(=S)N1
inactive: [1] 22.5% | [2] 6.7% | [3] 11.7% | [4] -17.9% | [5] 4.75% | [6] 4.5%
